Test results as given in PubChem BioAssay (NCATS).
Records with an inconclusive call do not appear. Entries that show only a call come without a potency. Calls of active or inactive are those of the source. Unless noted, calls follow the shape of the dose curve; as a rule, active = well fitted curve in the direction sought with a large enough effect; inconclusive = small, poorly fitted or top-dose-only effect, or another doubt; inactive = no such curve, though single readings can be large; an effect the other way counts as inactive or inconclusive.

Columns and labels:
[1] = Primary qHTS for small molecule stabilizers of the endoplasmic reticulum resident proteome: Secreted ER Calcium Modulated Protein (SERCaMP) assay (AID 1508630)
In short: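 The SH-SY5Y reporter protocol was run at 3 concentrations up to 38.3 uM (primary) or 11 concentrations (follow-up): 16 h compound, 100 nM thapsigargin for 4 h, then extracellular luciferase luminescence.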

[2] = A High-Content qHTS Against Drug Library for the Identification of Small Molecules that Inhibit DYT1 Early Onset Primary Dystonia-Associated Cell Pathology (AID 1645839; calls by dose curve; also: series mostly up to about 46 µM)
In short: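 Induced EGFP-delE TorsinA cells are imaged after 48 h of compound treatment. Punctate fusion-protein distribution gives the %pathology value, while nuclei counts flag toxicity. Wild-type EGFP-hTOR1A cells define the normal pattern.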

[3] = target: Cytochrome P450 2D6 (Homo sapiens) (UniProt P10635); experiment: Cytochrome P450 family 2 subfamily D member 6 (CYP2D6) small molecule antagonists: luciferase biochemical (cell-free) qHTS assay (AID 1645840; active = well fitted curve in the direction sought with a large enough effect in the repeat runs; an effect the other way counts as inactive or inconclusive; also: nearly all actives have a fitted effect of over 55% in size; also: potency is read from the fitted curve at half-maximal effect)
In short: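 P450-Glo CYP2D6 system: proluciferin substrate converted by enzyme to luciferin, read by luminescence proportional to activity. Enzyme-substrate mix with compound 10 min at room temperature, then NADPH regeneration 1 h before detection reagent.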

[4] = target: Cytochrome P450 2C9 (Homo sapiens) (UniProt P11712); experiment: Cytochrome P450 family 2 subfamily C member 9 (CYP2C9) small molecule antagonists: luciferase biochemical (cell-free) qHTS assay (AID 1645842; active = well fitted curve in the direction sought with a large enough effect in the repeat runs; an effect the other way counts as inactive or inconclusive; also: nearly all actives have a fitted effect of over 55% in size; also: potency is read from the fitted curve at half-maximal effect)
In short: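 P450-Glo CYP2C9 system: proluciferin substrate with enzyme in mix containing 0.4% BSA, 10 min at room temperature, then NADPH regeneration solution added and incubated 1 h at 37C. Detection reagent stopped reaction; luminescence read after 20 min as RLU.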

[5] = Primary qHTS for inhibitors of nuclear receptor binding SET domain protein 2 (NSD2) in an isogenic RCH-ACV NSD2 p.E1099K mutant (9B) (AID 1645876); also: nearly all actives have a fitted effect of over 70% in size; also: potency is read from the fitted curve at half-maximal effect
[6] = Primary qHTS for inhibitors of nuclear receptor binding SET domain protein 2 (NSD2) in an RCH-ACV wild type WT cells (2C) (AID 1645877); also: nearly all actives have a fitted effect of over 70% in size; also: potency is read from the fitted curve at half-maximal effect
[7] = target: Rap guanine nucleotide exchange factor 3 (Homo sapiens) (UniProt O95398); experiment: Confirmatory qHTS for antagonist of cAMP-regulated guanine nucleotide exchange factor 3 (EPAC1) (AID 1645880); also: nearly all actives have a fitted effect of over 55% in size
In short: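 Released BODIPY-GDP fluoresces less than Rap1-bound BODIPY-GDP; the signal is followed at 480/540 nm at 5-min intervals over 30 min, after 5 min at room temperature. Reactions contain 100 nM EPAC1, 250 nM RAP1B-BODIPY-GDP and 50 uM GDP; results are normalized to ATA and DMSO.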

[8] = target: Rap guanine nucleotide exchange factor 3 (Homo sapiens) (UniProt O95398); experiment: Confirmatory qHTS for agonist of cAMP-regulated guanine nucleotide exchange factor 3 (EPAC1) (AID 1645881);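 also: EPAC1 catalysed release of BODIPY-GDP from Rap1B seen as fluorescence loss; nearly all actives have a fitted effect of over 75% in size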
[9] = target: Rap guanine nucleotide exchange factor 4 (Homo sapiens) (UniProt Q8WZA2); experiment: Confirmatory qHTS for agonist of cAMP-regulated guanine nucleotide exchange factor 4 (EPAC2) (AID 1645884);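 also: nucleotide exchange releases bodipy-GDP from Rap1 and this lowers its fluorescence; nearly all actives have a fitted effect of over 65% in size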
[10] = target: Rap guanine nucleotide exchange factor 4 (Homo sapiens) (UniProt Q8WZA2); experiment: Confirmatory qHTS for antagonist of cAMP-regulated guanine nucleotide exchange factor 4 (EPAC2) (AID 1645885); also: nearly all actives have a fitted effect of over 25% in size
[11] = target: Papain (Carica papaya) (UniProt P00784); experiment: Primary qHTS assay for inhibitors of the protease papain (AID 1645873);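 also: papain turnover of Z-FR-AMC read as the AMC fluorescence gain over 10 min; series mostly up to about 50 µM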
Sequence of Papain (Carica papaya) (P00784 whole entry, looked up): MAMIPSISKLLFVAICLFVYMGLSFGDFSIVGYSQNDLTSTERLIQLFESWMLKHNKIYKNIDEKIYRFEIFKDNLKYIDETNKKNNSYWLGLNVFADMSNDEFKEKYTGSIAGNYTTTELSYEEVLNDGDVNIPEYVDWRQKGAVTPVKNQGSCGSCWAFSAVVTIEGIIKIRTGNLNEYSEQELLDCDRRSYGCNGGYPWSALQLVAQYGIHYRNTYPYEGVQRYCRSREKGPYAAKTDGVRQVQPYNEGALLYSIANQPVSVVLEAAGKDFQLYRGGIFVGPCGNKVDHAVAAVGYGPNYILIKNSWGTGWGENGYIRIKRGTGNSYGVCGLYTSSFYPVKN

Sequence of Cytochrome P450 2C9 (Homo sapiens) (P11712 whole entry, looked up): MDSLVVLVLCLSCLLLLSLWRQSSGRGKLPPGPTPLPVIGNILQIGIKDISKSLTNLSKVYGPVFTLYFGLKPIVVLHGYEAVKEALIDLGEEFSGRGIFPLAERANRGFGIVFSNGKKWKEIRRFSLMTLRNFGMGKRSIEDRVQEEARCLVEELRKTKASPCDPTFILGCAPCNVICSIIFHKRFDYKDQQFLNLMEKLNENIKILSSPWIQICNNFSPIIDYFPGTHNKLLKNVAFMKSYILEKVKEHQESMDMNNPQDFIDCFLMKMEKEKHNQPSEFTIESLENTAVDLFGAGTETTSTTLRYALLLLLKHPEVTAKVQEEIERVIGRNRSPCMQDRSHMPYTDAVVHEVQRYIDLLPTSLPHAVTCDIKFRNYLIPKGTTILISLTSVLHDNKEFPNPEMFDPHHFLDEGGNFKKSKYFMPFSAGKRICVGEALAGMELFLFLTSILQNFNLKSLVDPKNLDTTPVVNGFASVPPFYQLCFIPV
Sequence of Cytochrome P450 2D6 (Homo sapiens) (P10635 whole entry, looked up): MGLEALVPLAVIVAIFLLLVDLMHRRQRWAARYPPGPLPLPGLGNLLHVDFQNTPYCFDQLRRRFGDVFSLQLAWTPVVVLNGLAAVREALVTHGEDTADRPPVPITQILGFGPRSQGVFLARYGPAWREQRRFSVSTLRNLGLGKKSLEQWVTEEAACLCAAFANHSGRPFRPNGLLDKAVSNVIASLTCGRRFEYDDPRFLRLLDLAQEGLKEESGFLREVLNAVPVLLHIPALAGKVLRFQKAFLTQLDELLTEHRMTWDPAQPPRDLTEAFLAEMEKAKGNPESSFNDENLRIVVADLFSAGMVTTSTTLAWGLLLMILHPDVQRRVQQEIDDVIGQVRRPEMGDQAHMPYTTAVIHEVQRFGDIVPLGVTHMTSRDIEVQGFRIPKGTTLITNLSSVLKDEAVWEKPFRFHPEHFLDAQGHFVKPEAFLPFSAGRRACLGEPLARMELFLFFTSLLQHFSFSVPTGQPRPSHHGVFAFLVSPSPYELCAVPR
Sequence of Rap guanine nucleotide exchange factor 4 (Homo sapiens) (Q8WZA2 whole entry, looked up): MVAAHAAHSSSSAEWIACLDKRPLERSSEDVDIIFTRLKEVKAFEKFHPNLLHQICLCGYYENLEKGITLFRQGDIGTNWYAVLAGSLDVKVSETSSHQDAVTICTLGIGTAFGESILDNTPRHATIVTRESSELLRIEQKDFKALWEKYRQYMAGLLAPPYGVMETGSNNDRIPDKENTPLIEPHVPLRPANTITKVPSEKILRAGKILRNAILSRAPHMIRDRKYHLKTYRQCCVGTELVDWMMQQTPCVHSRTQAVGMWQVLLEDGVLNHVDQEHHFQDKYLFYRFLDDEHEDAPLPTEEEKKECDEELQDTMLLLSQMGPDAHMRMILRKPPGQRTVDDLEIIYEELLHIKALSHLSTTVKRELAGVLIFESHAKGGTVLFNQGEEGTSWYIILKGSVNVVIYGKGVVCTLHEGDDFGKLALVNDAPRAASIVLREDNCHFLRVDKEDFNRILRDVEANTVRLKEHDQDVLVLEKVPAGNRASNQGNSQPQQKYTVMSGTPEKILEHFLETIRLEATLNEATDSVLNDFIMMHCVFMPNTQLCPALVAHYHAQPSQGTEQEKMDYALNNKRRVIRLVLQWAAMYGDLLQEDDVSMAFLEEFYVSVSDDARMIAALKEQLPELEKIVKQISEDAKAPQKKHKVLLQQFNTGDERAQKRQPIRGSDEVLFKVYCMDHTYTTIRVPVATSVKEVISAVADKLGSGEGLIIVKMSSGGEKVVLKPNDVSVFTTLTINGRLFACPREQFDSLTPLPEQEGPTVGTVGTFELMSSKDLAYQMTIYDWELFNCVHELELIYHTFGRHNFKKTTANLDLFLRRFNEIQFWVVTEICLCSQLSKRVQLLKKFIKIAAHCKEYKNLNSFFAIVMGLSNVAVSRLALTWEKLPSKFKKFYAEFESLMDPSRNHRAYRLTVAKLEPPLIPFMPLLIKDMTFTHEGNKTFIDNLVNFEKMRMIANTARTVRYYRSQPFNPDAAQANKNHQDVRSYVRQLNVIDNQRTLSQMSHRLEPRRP
Sequence of Rap guanine nucleotide exchange factor 3 (Homo sapiens) (O95398 whole entry, looked up): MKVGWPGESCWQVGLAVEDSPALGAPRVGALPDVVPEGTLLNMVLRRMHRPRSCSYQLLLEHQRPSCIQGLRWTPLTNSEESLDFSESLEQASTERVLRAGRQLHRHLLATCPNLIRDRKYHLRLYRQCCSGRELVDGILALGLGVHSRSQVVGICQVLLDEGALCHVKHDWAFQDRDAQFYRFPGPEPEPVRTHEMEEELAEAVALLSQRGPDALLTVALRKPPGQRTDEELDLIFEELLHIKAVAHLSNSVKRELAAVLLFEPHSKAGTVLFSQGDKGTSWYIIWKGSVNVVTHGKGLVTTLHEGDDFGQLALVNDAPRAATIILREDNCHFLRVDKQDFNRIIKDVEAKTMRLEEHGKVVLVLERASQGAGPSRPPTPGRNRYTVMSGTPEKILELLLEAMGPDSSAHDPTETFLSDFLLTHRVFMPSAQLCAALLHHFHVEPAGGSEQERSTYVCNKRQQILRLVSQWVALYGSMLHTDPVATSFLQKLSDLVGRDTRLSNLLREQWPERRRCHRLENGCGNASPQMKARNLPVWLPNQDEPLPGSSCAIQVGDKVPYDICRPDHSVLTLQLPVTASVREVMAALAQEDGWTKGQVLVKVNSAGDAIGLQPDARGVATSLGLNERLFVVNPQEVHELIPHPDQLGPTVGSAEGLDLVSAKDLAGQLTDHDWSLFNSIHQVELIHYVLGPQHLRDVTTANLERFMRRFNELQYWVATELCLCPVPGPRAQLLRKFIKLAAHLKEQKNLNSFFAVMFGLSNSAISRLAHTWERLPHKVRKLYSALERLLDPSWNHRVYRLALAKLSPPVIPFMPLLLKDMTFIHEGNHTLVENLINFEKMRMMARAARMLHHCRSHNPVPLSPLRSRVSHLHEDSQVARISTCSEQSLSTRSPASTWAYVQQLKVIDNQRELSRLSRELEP

Row | SMILES | Potency [1] | Potency [2] | Potency [3] | Potency [4] | Potency [5] | Potency [6] | Potency [7] | Potency [8] | Potency [9] | Potency [10] | Potency [11]
1 | O=C(O)Cc1sc(-c2ccccc2)nc1-c1ccc(Cl)cc1 | inactive | inactive | inactive | 4.9 µM (active) | inactive | inactive |  |  |  |  | 
2 | C[C@H]1O[C@@H](n2cc(F)c(=O)[nH]c2=O)[C@H](O)[C@@H]1O | inactive | inactive | inactive | inactive | 20.9 µM (active) | 20.9 µM (active) |  |  |  |  | 
3 | O=C(Oc1ccccc1C(=O)O)c1ccccc1O | inactive | inactive | inactive | inactive | inactive | inactive |  |  |  |  | 
4 | Cc1cccc(Nc2cc(Cl)nc(SCC(=O)O)n2)c1C | inactive | inactive | inactive |  | inactive | inactive |  |  |  |  | 
5 | CCC(=O)c1ccc(O)cc1 | inactive | inactive | inactive | inactive | inactive | inactive |  |  |  |  | 
6 | CC(=O)CCC(=O)O | inactive | inactive | inactive | inactive | inactive | inactive |  |  |  |  | 
7 | Nc1ccc(S(=O)(=O)Nc2ccccc2)cc1 | inactive | inactive | inactive | inactive | inactive | inactive |  |  |  |  | 
8 | CC(COc1ccccc1)NC(C)C(O)c1ccc(O)cc1 (stereo not drawn) | inactive | inactive | 0.617 µM (active) |  | inactive | inactive |  |  |  |  | 
9 | CC1(C)Oc2ccc(C#N)cc2[C@@H](N2CCCC2=O)[C@@H]1O | inactive | inactive | inactive | inactive |  |  | inactive | inactive | inactive | inactive | 
10 | CCOC(CN1CCN(CC(C)C(=O)c2ccccc2)CC1)c1ccccc1 (stereo not drawn) | inactive | inactive | 0.0952 µM (active) |  | inactive | 14.5 µM (active) |  |  |  |  | 
11 | Oc1cccc(O)c1 | inactive | inactive | inactive | inactive | inactive | inactive |  |  |  |  | 
12 | O=S(=O)(O)c1cc(I)c(O)c2ncccc12 | inactive | inactive | inactive | inactive | inactive | inactive |  |  |  |  | 
13 | O=C(O)CN1C(=O)c2cccc3cccc(c23)C1=O | inactive | inactive | inactive | inactive | inactive | inactive |  |  |  |  | 
14 | CC(=O)OCC(=O)[C@@]1(O)CC[C@H]2[C@@H]3CCC4=CC(=O)CC[C@]4(C)[C@H]3C(=O)C[C@@]21C | inactive | inactive | 3.89 µM (active) |  | inactive | inactive |  |  |  |  | inactive
15 | CC1=C(CC(=O)O)c2cc(F)ccc2/C1=C\c1ccc(S(C)(=O)=O)cc1 | inactive | inactive | inactive |  |  |  |  |  |  |  | inactive
16 | OC[C@H]1O[C@@H](O[C@@H]2[C@@H](CO)O[C@](O)(CO)[C@H]2O)[C@H](O)[C@@H](O)[C@H]1O | inactive | inactive | inactive |  | inactive | inactive |  |  |  |  | 
17 | CCN(CC)C(=O)Nc1ccc(OCC(O)CNC(C)(C)C)c(C(C)=O)c1 (stereo not drawn) | inactive | inactive | inactive | inactive | inactive | inactive |  |  |  |  | 
